Experimental data as given in PubChem BioAssay (Tox21).
Results filed as inconclusive are left out. Entries that show only a call come without a potency. Values without a mark were called inactive. Active and inactive are the calls of the source. Calls come from the whole dose curve; as a rule, active = well fitted cell-killing curve with a large enough effect in the repeat runs; inconclusive = weak or mixed curves, or effect the other way; inactive = flat fitted curve, though single readings scatter.

Assay: cAMP Responsive Elements (CRE) small molecule antagonists, cell-based qHTS assay: qHTS cell viability counter screen (AID 2060913); note: nearly all actives have a fitted effect of over 40% in size
Conditions: CRE-bla HEK293T viability, CellTiter-Glo luminescence, 5 h; series mostly up to 92.4 µM
Procedure, shortened: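 Viability of NKH477-stimulated (0.25 uM final) CRE-bla HEK293T cells is measured by CellTiter-Glo luminescence following 3 hrs compound exposure at 37 C.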

**Q.** Which Potency does the source give for `CC(C)=CCC1=C(O)c2ccccc2C(=O)C1=O` here?
**A.** The Potency was “inactive”.

**Q.** Which Potency does the source give for `CNC(=S)N(C)C` here?
**A.** The Potency was “inactive”.

**Q.** For `O=C1[C@H](CC[C@H](O)c2ccc(F)cc2)[C@@H](c2ccc(O)cc2)N1c1ccc(F)cc1`, which Potency is on record?
**A.** The Potency was “inactive”.

**Q.** Which Potency does the source give for `C=C[Si](OC(C)=O)(OC(C)=O)OC(C)=O` here?
**A.** The Potency was “inactive”.

**Q.** With `CC1=C(O)C(=O)C(C)O1` (stereo not given) as the compound, how does the Potency read?
**A.** Its Potency is “inactive”.

**Q.** Which Potency does the source give for `N#[N+]c1ccc2c(S(=O)(=O)[O-])cccc2c1O` here?
**A.** The Potency was “inactive”.

**Q.** For `CO[Si](CCCOCC1CO1)(OC)OC` (stereo not given), which Potency is on record?
**A.** Its Potency is “inactive”.

**Q.** Which Potency does the source give for `CCOc1ccc(NS(=O)(=O)c2ccc(N)cc2)nn1` here?
**A.** The Potency was “inactive”.

**Q.** For `CO/N=C(\C(=O)N[C@@H]1C(=O)N2C(C(=O)O)=C(CSc3nc(=O)c(O)nn3C)CS[C@H]12)c1csc(N)n1`, which Potency is on record?
**A.** The Potency was “inactive”.

**Q.** Which Potency does the source give for `CC(=O)O[C@]1(C(C)=O)CC[C@H]2[C@@H]3C[C@H](C)C4=CC(=O)CC[C@]4(C)[C@H]3CC[C@@]21C` here?
**A.** The Potency was “inactive”.

**Q.** Which Potency does the source give for `Nc1nc2ccccc2n1Cc1ccc(F)cc1` here?
**A.** The Potency was “inactive”.

**Q.** For `CCOC(=O)CCc1ccccc1`, which Potency is on record?
**A.** The Potency was “inactive”.

**Q.** Which Potency does the source give for `C=C1CCC2CC1C2(C)C` (stereo not given) here?
**A.** Its Potency is “inactive”.

**Q.** With `CN(C)CCN1CCN(c2cccc(Cl)c2)C1=O` as the compound, how does the Potency read?
**A.** The Potency was “inactive”.

**Q.** For `CN1CCC[C@H]1c1cccnc1`, which Potency is on record?
**A.** Its Potency is “inactive”.

**Q.** For `c1ccc2nccnc2c1`, which Potency is on record?
**A.** Its Potency is “inactive”.

**Q.** With `O=C(Cl)c1ccc([N+](=O)[O-])cc1` as the compound, how does the Potency read?
**A.** Its Potency is “inactive”.

**Q.** Which viability change, negative = cytotoxic does the source give for `C[C@@H]1CC[C@@]2(OC1)O[C@H]1C[C@H]3[C@@H]4CC[C@H]5C[C@@H](O)CC[C@]5(C)[C@H]4CC(=O)[C@]3(C)[C@H]1[C@@H]2C` here?
**A.** Its viability change, negative = cytotoxic is 0.912% [at 8.39 µM].

**Q.** Which Potency does the source give for `CCOC(=O)C1=C(C)NC(C)=C(C(=O)OC)C1c1cccc([N+](=O)[O-])c1` (stereo not given) here?
**A.** The Potency was “inactive”.

**Q.** For `CCCCCCCCC1CCC(=O)O1` (stereo not given), which Potency is on record?
**A.** The Potency was “inactive”.
